In ChEMBL document CHEMBL1961873, “Compounds: GSK PKIS; Assays: Nanosyn kinase panel” (2012):

Tests used:
[1] = target: T1, Serine/threonine-protein kinase Nek9 (Homo sapiens) (UniProt Q8TD19); conditions: at 1 µM;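 note: each value is a mean percent inhibition of NEK9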
T1 sequence (whole entry): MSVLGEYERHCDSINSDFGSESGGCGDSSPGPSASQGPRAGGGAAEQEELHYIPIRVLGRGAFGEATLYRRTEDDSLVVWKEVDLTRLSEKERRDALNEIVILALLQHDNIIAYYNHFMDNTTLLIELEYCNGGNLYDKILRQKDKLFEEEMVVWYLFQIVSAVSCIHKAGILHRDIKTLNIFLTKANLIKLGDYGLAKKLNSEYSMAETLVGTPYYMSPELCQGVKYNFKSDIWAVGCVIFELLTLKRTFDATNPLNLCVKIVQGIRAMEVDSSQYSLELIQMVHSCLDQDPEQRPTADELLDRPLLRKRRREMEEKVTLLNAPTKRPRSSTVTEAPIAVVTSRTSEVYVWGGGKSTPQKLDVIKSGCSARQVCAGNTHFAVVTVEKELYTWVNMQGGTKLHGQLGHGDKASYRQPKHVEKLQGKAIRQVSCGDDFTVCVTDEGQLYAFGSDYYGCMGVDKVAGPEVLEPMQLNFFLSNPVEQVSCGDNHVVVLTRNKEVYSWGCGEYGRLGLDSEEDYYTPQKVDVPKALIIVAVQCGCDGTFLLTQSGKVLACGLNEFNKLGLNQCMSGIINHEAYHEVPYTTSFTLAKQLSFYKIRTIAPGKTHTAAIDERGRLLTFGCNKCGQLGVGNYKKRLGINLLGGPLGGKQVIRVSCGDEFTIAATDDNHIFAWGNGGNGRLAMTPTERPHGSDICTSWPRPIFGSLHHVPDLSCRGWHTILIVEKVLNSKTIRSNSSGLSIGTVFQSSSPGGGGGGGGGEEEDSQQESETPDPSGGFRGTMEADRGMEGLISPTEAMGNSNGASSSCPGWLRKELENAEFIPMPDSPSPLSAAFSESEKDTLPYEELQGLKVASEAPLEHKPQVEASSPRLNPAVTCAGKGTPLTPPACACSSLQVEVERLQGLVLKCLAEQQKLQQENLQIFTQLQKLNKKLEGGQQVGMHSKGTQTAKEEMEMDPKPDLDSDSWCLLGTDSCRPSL

[2] = target: Serine/threonine-protein kinase PLK1 (Homo sapiens) (UniProt P53350); conditions: at 0.1 µM
[3] = target: Serine/threonine-protein kinase PLK1 (Homo sapiens) (UniProt P53350); conditions: at 1 µM
[4] = target: T2, Dual specificity protein kinase TTK (Homo sapiens) (UniProt P33981); conditions: at 0.1 µM
T2 sequence (whole entry): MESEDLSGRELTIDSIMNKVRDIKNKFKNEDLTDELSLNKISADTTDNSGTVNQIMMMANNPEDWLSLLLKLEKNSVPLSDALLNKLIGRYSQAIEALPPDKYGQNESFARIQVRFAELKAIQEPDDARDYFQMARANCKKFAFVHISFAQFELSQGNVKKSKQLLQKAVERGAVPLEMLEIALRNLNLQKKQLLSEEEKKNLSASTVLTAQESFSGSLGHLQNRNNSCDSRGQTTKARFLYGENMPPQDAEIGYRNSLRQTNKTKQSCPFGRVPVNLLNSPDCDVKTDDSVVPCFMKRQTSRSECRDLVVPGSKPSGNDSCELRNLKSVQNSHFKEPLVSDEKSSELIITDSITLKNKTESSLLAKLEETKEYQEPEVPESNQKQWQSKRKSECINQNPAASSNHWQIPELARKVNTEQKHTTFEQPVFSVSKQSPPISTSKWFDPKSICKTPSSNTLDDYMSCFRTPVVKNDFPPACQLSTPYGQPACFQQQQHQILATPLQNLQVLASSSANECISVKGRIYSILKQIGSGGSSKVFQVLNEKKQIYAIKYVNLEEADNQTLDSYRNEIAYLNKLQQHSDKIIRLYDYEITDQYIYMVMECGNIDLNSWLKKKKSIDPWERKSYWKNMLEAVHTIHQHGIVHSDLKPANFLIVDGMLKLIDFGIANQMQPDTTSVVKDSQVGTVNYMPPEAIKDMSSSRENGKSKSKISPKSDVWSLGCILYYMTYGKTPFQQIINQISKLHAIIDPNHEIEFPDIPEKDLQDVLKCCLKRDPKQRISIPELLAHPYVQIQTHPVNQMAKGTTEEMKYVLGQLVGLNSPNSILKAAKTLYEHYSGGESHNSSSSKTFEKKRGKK

[5] = test system: T3, Receptor-type tyrosine-protein kinase FLT3 (Homo sapiens), P36888 [D835Y]; conditions: at 1 µM
T3 sequence (whole entry): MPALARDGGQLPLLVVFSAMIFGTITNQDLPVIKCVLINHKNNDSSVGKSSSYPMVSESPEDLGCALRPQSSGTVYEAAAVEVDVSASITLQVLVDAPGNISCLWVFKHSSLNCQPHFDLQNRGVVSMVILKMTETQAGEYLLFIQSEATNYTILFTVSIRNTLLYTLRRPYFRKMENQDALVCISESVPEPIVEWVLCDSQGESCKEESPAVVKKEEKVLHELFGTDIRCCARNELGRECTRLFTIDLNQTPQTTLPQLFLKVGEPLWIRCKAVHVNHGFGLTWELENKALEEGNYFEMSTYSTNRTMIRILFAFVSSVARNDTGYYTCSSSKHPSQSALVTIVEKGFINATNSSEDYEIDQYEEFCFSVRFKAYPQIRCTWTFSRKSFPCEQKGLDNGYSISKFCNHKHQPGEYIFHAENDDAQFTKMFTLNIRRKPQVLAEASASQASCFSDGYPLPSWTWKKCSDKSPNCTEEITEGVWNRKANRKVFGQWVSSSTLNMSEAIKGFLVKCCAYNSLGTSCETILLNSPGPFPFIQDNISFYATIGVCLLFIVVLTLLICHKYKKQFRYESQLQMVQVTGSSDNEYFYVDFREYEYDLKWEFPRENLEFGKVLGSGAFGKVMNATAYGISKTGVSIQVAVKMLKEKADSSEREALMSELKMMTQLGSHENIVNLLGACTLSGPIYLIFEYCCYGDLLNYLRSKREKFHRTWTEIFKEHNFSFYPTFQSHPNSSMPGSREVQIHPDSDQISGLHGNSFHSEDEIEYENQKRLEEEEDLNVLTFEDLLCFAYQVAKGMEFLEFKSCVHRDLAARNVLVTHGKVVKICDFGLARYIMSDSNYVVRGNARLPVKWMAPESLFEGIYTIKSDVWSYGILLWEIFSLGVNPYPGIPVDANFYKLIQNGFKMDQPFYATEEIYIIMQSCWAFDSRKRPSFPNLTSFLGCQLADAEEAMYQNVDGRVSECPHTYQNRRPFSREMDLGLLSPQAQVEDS

[6] = target: Vascular endothelial growth factor receptor 3 (Homo sapiens) (UniProt P35916); conditions: at 0.1 µM
[7] = target: Vascular endothelial growth factor receptor 3 (Homo sapiens) (UniProt P35916); conditions: at 1 µM
[8] = target: Macrophage colony-stimulating factor 1 receptor (Homo sapiens) (UniProt P07333); conditions: at 0.1 µM
[9] = target: Macrophage colony-stimulating factor 1 receptor (Homo sapiens) (UniProt P07333); conditions: at 1 µM
[10] = target: Tyrosine-protein kinase Fyn (Homo sapiens) (UniProt P06241); conditions: at 0.1 µM
Tyrosine-protein kinase Fyn (Homo sapiens), sequence (P06241 2-537 limits assumed): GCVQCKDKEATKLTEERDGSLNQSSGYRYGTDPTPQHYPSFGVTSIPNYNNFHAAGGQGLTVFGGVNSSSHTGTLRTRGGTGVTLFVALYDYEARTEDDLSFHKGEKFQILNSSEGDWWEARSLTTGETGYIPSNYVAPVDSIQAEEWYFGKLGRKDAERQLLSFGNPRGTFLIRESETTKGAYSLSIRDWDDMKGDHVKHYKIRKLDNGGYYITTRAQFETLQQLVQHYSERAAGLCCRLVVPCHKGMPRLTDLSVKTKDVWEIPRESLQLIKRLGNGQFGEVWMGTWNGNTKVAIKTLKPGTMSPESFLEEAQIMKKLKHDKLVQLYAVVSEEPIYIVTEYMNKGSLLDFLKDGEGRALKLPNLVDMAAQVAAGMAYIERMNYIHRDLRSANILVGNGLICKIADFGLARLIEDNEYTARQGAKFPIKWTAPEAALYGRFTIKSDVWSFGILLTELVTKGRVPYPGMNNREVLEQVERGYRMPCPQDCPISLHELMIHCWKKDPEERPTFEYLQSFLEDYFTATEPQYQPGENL

Macrophage colony-stimulating factor 1 receptor (Homo sapiens), sequence (P07333 whole entry): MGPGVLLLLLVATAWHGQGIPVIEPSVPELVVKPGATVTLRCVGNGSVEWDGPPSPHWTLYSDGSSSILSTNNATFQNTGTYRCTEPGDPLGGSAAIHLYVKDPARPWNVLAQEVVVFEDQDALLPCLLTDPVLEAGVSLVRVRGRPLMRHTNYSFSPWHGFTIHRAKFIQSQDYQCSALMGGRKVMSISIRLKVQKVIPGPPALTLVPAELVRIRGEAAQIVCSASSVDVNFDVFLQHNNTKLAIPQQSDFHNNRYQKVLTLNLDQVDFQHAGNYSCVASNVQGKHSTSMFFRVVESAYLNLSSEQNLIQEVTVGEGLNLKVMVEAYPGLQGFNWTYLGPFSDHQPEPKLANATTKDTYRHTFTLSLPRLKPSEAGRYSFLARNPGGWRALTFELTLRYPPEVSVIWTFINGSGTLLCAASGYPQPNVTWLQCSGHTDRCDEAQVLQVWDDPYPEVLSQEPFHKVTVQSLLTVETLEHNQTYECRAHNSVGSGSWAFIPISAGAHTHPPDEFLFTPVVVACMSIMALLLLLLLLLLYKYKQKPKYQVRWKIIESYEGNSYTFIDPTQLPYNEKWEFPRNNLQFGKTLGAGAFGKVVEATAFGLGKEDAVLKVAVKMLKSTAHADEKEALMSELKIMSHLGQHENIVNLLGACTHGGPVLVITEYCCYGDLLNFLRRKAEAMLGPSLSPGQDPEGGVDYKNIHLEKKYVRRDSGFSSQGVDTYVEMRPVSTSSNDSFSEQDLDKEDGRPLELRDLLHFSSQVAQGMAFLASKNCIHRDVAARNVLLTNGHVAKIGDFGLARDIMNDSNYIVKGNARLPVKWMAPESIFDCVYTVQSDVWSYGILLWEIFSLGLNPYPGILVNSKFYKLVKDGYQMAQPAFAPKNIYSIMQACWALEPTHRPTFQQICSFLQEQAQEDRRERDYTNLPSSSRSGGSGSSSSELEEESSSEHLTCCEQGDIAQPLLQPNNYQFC
Serine/threonine-protein kinase PLK1 (Homo sapiens), sequence (P53350 whole entry): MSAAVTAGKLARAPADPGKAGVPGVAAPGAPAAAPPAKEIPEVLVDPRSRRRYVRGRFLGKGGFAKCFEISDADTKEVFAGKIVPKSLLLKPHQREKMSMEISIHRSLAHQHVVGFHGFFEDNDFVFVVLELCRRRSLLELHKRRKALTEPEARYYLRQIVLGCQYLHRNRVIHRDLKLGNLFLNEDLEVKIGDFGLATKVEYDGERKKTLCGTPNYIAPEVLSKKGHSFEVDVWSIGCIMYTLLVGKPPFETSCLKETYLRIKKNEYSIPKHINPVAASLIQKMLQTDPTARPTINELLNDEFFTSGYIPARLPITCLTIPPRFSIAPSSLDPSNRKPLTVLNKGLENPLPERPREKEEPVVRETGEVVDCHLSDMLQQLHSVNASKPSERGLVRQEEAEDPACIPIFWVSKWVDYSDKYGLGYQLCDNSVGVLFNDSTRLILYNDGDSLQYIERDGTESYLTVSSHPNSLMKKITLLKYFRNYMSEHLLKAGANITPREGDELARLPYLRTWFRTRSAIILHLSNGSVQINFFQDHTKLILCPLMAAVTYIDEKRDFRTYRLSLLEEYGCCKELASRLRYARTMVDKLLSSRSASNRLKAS
Vascular endothelial growth factor receptor 3 (Homo sapiens), sequence (P35916 whole entry): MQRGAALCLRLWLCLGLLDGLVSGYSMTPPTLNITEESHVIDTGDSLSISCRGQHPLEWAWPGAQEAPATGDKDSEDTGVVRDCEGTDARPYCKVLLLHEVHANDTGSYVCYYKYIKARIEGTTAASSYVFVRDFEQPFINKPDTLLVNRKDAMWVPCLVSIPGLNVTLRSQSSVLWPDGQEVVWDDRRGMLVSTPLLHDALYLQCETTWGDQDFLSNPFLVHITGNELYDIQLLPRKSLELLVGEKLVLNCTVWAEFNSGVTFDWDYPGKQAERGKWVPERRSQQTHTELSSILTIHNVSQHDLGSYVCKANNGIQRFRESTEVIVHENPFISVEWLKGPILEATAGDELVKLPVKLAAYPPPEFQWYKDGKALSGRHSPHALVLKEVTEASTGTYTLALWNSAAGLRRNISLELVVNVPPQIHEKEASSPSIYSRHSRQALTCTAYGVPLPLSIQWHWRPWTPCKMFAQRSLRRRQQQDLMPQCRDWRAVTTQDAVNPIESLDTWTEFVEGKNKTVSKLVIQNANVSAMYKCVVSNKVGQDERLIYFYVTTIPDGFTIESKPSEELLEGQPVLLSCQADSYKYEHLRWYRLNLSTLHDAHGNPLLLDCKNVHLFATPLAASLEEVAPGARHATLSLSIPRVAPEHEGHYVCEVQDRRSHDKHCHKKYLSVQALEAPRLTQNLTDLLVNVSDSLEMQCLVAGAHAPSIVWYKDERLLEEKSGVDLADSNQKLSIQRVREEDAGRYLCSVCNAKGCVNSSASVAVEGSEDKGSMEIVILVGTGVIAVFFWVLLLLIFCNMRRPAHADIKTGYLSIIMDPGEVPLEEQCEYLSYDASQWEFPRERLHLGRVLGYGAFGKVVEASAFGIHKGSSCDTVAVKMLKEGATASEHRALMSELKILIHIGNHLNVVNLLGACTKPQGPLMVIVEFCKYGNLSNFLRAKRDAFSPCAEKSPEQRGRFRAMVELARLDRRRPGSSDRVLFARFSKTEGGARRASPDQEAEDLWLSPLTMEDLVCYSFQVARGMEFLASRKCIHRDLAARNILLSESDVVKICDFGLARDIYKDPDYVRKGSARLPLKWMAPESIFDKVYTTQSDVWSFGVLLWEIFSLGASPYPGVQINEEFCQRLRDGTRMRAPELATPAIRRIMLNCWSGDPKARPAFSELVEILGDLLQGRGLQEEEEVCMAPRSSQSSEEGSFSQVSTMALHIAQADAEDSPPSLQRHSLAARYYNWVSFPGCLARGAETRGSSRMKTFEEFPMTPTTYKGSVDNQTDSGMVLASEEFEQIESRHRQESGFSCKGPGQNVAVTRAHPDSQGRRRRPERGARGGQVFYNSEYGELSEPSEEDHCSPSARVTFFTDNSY

SMILES	inhibition [1] [%]	inhibition [2] [%]	inhibition [3] [%]	inhibition [4] [%]	inhibition [5] [%]	inhibition [6] [%]	inhibition [7] [%]	inhibition [8] [%]	inhibition [9] [%]	inhibition [10] [%]
Cc1ccc2c(-c3ccnc(Nc4cccc(C(F)(F)F)c4)n3)c(-c3ccccc3)nn2n1	7.33	7.39	6.37	10.5	1.38	4.59	24.9	1.77	23.1	15.6
C[C@@H](Oc1cc(-n2cnc3ccc(OC[C@@H](O)CO)cc32)sc1C(N)=O)c1ccccc1Cl	91.4	92.2	93.5	1.27	8.15	3.69	22.8	0.22	9.24	0.14
COC(=O)c1cncc(/C=C/c2c(C)cc(O)cc2C)c1	3.89	1.89	1.85	6.05	1.33	4.3	2.63	6.96	37.7	3.73
O=C1Nc2ccc(-c3cccnc3)cc2C1=Cc1cc(Br)c(O)c(Br)c1	0.27	3.43	7.7	6.45	13.7	2.46	4.42	4.24	7.78	2.17
CCn1c(-c2nonc2N)nc2ccc(F)cc21	6.41	6.39	4.59	12.1	1.01	6.14	6.77	1.29	0.35	2.04
Nc1nccc(-c2c(-c3ccc(F)cc3)nn3cc(C(F)(F)F)ccc23)n1	0.92	2.53	0.4	1.73	-4.89	0.03	-1.18	-4.62	7.32	0.43
CN(c1ccc(NC(=O)Nc2ccc(OC(F)(F)F)cc2)cc1)c1ccnc(Nc2cccc(S(N)(=O)=O)c2)n1	17.1	2.14	-0.02	4.18	43.2	37.5	90.1	42.6	86.1	8.93
CCCN1CCCC(c2ccc(Nc3nc(Nc4cc(F)ccc4C(N)=O)c4cc[nH]c4n3)c(OC)c2)C1 (stereo not given)	12.8	13.3	48.1	75.9	43.4	-0.55	4.1	34.6	78.6	3.45
Nc1nccc(-c2c(-c3ccc(F)cc3)ncn2CCCN2CCOCC2)n1	15.2	2.14	4.49	10.5	-6.25	15.4	17	2.72	1.51	0.86
NS(=O)(=O)c1ccc(Nc2cc(-c3cccc(O)c3)n[nH]2)cc1	2.91	5.76	4.69	16	30.9	6.76	6.9	5.17	15.4	4.67
CC(C)c1ccc2c(c1)NC(=O)/C2=N/Nc1ccc(S(N)(=O)=O)cc1	4.79	2.6	1.38	2.93	3.33	1.38	5.37	5.18	34.6	2.02
Nc1ccc(C#Cc2cncnc2Nc2ccc(OCc3cccc(F)c3)c(Cl)c2)cc1	6.07	0.94	-0.53	4.2	-6.67	1.01	1.86	0.06	3.9	1.67
NC(=O)c1sc(-n2cnc3ccccc32)cc1OCc1ccccc1Br	23.5	78.3	95.3	10.6	-5.34	2.98	4.24	-0.73	7.89	3.58
O=S(=O)(CCOCc1ccc(-c2ccc3ncnc(Nc4ccc(OCc5cccc(F)c5)c(Cl)c4)c3c2)o1)c1ccccc1	0.79	2.52	2.68	6.45	-7.19	5.04	14	-1.86	7.49	2.16
NS(=O)(=O)c1ccc(-c2cc3ccncc3cc2OCc2ccccc2)cc1	7.84	2.8	1.7	9.2	1.86	-1.68	1.58	-0.56	1.76	1.04
[O-][S+]1CCN(Cc2ccc(-c3ccc4ncnc(Nc5ccc(OCc6ccccc6)c(Cl)c5)c4c3)o2)CC1	3.24	3.9	2.79	8.87	-1.91	7.2	11.7	-0.34	0.13	2.58
CC(C)c1ccc(Nc2nccc(-c3cnn4ncccc34)n2)cc1	11	2.9	4.81	5.54	23.1	0.79	9.77	23	72.1	1.04

SMILES	inhibition [1] [%]	inhibition [2] [%]	inhibition [3] [%]	inhibition [4] [%]	inhibition [5] [%]	inhibition [6] [%]	inhibition [7] [%]	inhibition [8] [%]	inhibition [9] [%]	inhibition [10] [%]
COc1cc(Nc2nccc(-c3cnn4ncccc34)n2)cc(OC)c1	69.9	6.63	36.9	7.15	77.3	10.4	45.4	68.2	94.2	7.87
Cc1cc(-c2ccccn2)cc(C)c1/C=C/c1cncc(-c2nn[nH]n2)c1	5.99	5.02	5.56	11.3	12	9.28	14.4	1.45	12.3	4.53
CCOc1nccc2c1nc(-c1nonc1N)n2CC	11.4	5.12	5.25	7.47	-1.34	12.8	19.3	0.65	2.68	0.3
COc1cc2ncnc(Nc3ccc(C)c(O)c3)c2cc1OC	11.6	2.93	2.77	9.85	2.41	97.5	107	4.29	6.14	12.8
COc1ccc2ncnc(Nc3ccc(OCc4ccccc4)cc3)c2c1	4.48	2.95	0.42	2.89	8.02	-0.47	0.28	3.05	3.66	2.39
C[C@@H](Oc1cc(-n2cnc3ccc(OCC4CCN(C)CC4)cc32)sc1C(N)=O)c1ccccc1C(F)(F)F	102	91.6	94.3	1.25	20.9	1.45	18.6	-4.84	8.46	2.33
Oc1cccc(-c2nc(-c3ccccc3)[nH]c2-c2ccncc2)c1	6.73	4.15	1.85	3.33	22.4	7.41	30.4	1.63	5.02	3.67
Cc1ccc2c(c1)/C(=N/Nc1ccc(S(N)(=O)=O)cc1)C(=O)N2	4.02	0.67	1.12	7.53	10.8	2.09	14.6	2.64	16.7	1.22
CN1CCN(C(=O)c2ccc(NC(=O)Nc3ccc(N(C)c4ccnc(Nc5ccc(CS(C)(=O)=O)cc5)n4)cc3)cc2)CC1	30.1	2.98	3.2	2.87	25.1	8.95	37.5	87.7	81.2	0.29
Cc1ccc(NC(=O)CC2CC2)cc1-c1ccc(C(=O)NCC2CC2)cc1	7.42	3.49	1.97	5.15	0.64	0.87	-0.77	2.08	-0.55	1.7
CS(=O)(=O)Nc1cccc(-c2ccc3c(NC(=O)C4CC4)n[nH]c3c2)c1	3.4	0.09	2.1	2.91	-5.02	3.41	1.96	-0.21	1.8	2.53
CN(C)CCCn1c(-c2nonc2N)nc2cnccc21	12.3	3.73	4.15	8.12	-1.23	15.4	15.3	2.34	1.06	2.62
N#Cc1c(NC(=O)c2ccccc2F)sc2c1CCCC2	1.33	-2.61	0.29	1.48	-1.19	-2.53	0.3	-4.22	-1.66	1.38
COc1cccc(-n2ncc3c(N/N=C/c4ccc(S(C)(=O)=O)cc4)ncnc32)c1	1.23	1.67	0.92	2.54	61.9	-2.95	31.4	6.39	22.5	32.4
CN(C)C(=O)O[C@H]1CN[C@H](C#Cc2cc3ncnc(Nc4ccc(OCc5cccc(F)c5)c(Cl)c4)c3s2)C1	-1.84	2.9	2.92	4.75	4.09	2.38	1.19	10.5	3.36	-0.77
COc1cc2ncn(-c3cc(OCc4ccccc4S(C)(=O)=O)c(C#N)s3)c2cc1OC	1.96	10	47.5	5.84	23.9	26.8	73.4	6.26	33.2	30.9
ON=C1CCc2cc(-c3nc(C4CCNCC4)[nH]c3-c3ccncc3)ccc21	1.01	1.85	0.96	3.99	2.96	-0.02	0.4	2.19	0.63	2.09
